VACV Venus inh = vaccinia inhibition (Venus reporter); AID 720580; Vaccinia virus Venus reporter expression, fluorescence; Potency, µM (titrated, usually from 36.5 µM), most hits filed as inhibitors; hit rate 0.46% among 330,000; calls by dose curve; tested in A549 cells; further: nearly all actives have a fitted effect of over 30% in size
Pf growth 96h = P. falciparum growth inhibition at 96 hour, primary screen for plastid delayed-death inhibitors; P. falciparum luciferase reporter growth, 96 h; Potency, µM (top dose mostly 28.7 µM), most hits filed as inhibitors; hit rate 6.9% among 320,000; AID 504834
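96 h incubation, 37 C, 5% CO2, of luciferase-reporter P. falciparum-infected RBCs (2% hematocrit, 0.05% parasitemia final) with test compounds; endpoint luminescence.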
VACV mCherry inh = vaccinia inhibition (mCherry reporter) | AID 720579 | Vaccinia virus mCherry reporter infection, fluorescence | hit rate 0.63% among 310,000 | Potency, µM (top dose mostly 36.5 µM), usual class: inhibitors; calls by dose curve; tested in A549 cells; further: nearly all actives have a fitted effect of over 35% in size
HCV inh = blocks hepatitis C virus; Huh7.5.1 HCVcc-Cre infection, luciferase reporter, 44 h; Potency, µM (highest dose often 41.8 µM), usual class: inhibitors; hit rate 3.4% among 340,000
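After 44 h co-culture of compound, cells and HCVcc-Cre (~0.5 moi), substrate is added for 15 min at room temperature and luciferase measured over 15 sec. Cells were seeded at 1,000/well and pre-cultured 4 h.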
NS1 inh = blocks influenza NS1 protein function | hit rate 0.4% among 270,000 | AID 2326 | Potency, µM (highest dose often 46.1 µM); calls by dose curve; further: actives are rising curves; nearly all actives have a fitted effect of over 50% in size
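Growth recovery, yeast-based: influenza A NS1 expressed in S. cerevisiae causes slow growth, and suppressors are detected by OD600. The parent strain without NS1 is used as positive control.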
Pf growth 48h = P. falciparum growth inhibition at 48 hours (one generation). P. falciparum luciferase growth in erythrocytes, 48 h. Potency, µM (titrated, usually from 28.7 µM), actives largely listed as inhibitors. hit rate 5.9% among 310,000. AID 504832
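Erythrocytes infected with P. falciparum carrying an integrated firefly luciferase reporter (2% hematocrit, 0.1% parasitemia final) were exposed to compounds in RPMI 1640 with 0.5% Albumax at 37 C, 5% CO2. Growth inhibition was scored as reduced luminescence.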
Numbers stand for hits; . = inactive; ? = inconclusive; / = no result shown. Compounds with a hit are over-represented: about 11% of the library has one in this group of screens. Unless noted, the call rests on the fitted dose curve; in most records, active means well fitted inhibition curve with a large enough effect; inconclusive means small, poorly fitted or top-dose-only effect, or another doubt; inactive means no such curve, though single readings can be large or run the other way.

SMILES | VACV Venus inh | Pf growth 96h | VACV mCherry inh | HCV inh | NS1 inh | Pf growth 48h
Cc1cccc(N2CCN(Cc3cnc(Cl)s3)CC2C)c1 (configuration not stated) | . | . | . | . | / | ?
CC(C)c1ccc(S(=O)(=O)N2CCN(C(C)C(=O)Nc3ccccc3-c3ccccc3)CC2)cc1 (configuration not stated) | . | 5.2µM | . | . | ? | 9.3µM
CCOc1ccc(NC(=O)c2c(NC(=O)c3ccncc3)sc3c2CCC(C(C)(C)C)C3)cc1 (configuration not stated) | . | / | . | / | / | /
CCOC(=O)C1CCCN(C2=NC(=O)/C(=C/c3ccc(OC)cc3OC)S2)C1 (configuration not stated) | / | . | / | ? | . | 6.6µM
COc1cccc(NC(=O)c2cccc(N3C(=O)C4CCC(C)CC4C3=O)c2)c1 (configuration not stated) | . | 4.1µM | . | . | . | 2.3µM
C#CCOCCOCCOCCNc1nc(N2CCN(C(=O)[C@H]([C@@H](C)CC)n3cc([C@@H](N)Cc4ccc(O)cc4)nn3)CC2)nc(N2CCN(C(=O)[C@H](CCCCN)n3cc([C@@H](N)CO)nn3)CC2)n1 | / | . | / | / | . | .
CCN=C1S/C(=C\c2cn(C(C)=O)nc2-c2ccccc2)C(=O)N1CC | / | . | / | 10µM | . | .
COc1cc2cc(C(c3nnnn3C3CCCC3)N3CCc4ccccc43)c(=O)[nH]c2cc1OC (configuration not stated) | / | 9.3µM | / | . | . | ?
O=[N+]([O-])c1ccc(-c2csc(NN=C3CCCC3)n2)cc1 | . | ? | . | 8.9µM | . | .
COCCN(C(=O)COC(=O)c1ccccc1Nc1ccccc1)c1c(N)n(Cc2ccccc2)c(=O)[nH]c1=O | . | 9.3µM | . | ? | / | ?
CC1CCCC(C)N1/N=C/C=C/c1ccccc1[N+](=O)[O-] (configuration not stated) | . | . | . | . | / | .
COc1cc(OC)c2c(C)c(Cl)c(=O)oc2c1 | . | 10µM | . | . | . | .
COc1ccccc1OCC(=O)NN=C(Cc1ccccc1)Cc1ccccc1 | . | ? | . | ? | ? | ?
Cn1c(O)c(C=NCCOc2ccc(Cl)cc2)c(=O)n(C)c1=O | . | . | . | . | . | .
CCOC(=O)N1CCN(S(=O)(=O)c2ccc(F)c(C(=O)Nc3ccc(C)c(Cl)c3)c2)CC1 | . | . | . | ? | . | 13µM
Cc1cc(Nc2cccc(C(F)(F)F)c2)nc2ccc(NC(=O)Cc3ccc(Cl)cc3)cc12 | ? | / | . | / | / | /
CCOc1ccc(NC(=O)N2CCC(n3nnc4ccccc43)CC2)cc1 | . | . | . | . | . | ?
O=C(NC(=S)Nc1cccc(Cl)c1Cl)C1CC1 | / | . | / | . | . | 11.7µM
O=C1c2ccccc2CC1Sc1nnc(-c2ccccn2)o1 (configuration not stated) | . | 13µM | ? | . | . | ?
CCOC(=O)c1c(NC(=O)CSc2nnc(CNc3ccc(Cl)cc3)o2)sc(C)c1C | ? | . | ? | ? | . | .
CC(C)NC(=O)c1cnc(N2CCN(c3ccccn3)CC2)c2ccccc12 | . | ? | . | ? | . | ?
C#CCOCCOCCOCCNc1nc(N2CCN(C(=O)C([C@@H](C)CC)n3cc(C(N)CC(C)C)nn3)CC2)nc(N2CCN(C(=O)[C@H](CCC(=O)O)n3cc(C(N)CC(C)C)nn3)CC2)n1 (some centres not stated) | . | . | . | . | . | .
CC(=O)/C=C/n1c(=S)oc2ccccc21 | ? | . | . | 4.5µM | . | ?
COc1ccc(C(=O)C(CCCCC(CN(C)C)C(=O)c2ccc(OC)cc2)CN(C)C)cc1 (configuration not stated) | . | 9.28µM | . | 3.55µM | . | 10.4µM
Cc1ccc(S(=O)(=O)n2cnc3cc([N+](=O)[O-])ccc32)cc1C | . | . | . | . | . | .
SMILES | VACV Venus inh | Pf growth 96h | VACV mCherry inh | HCV inh | NS1 inh | Pf growth 48h
CCOc1ccc(CC(=O)Nc2c(C(=O)Nc3ccccc3)oc3ccccc23)cc1OCC | / | 0.93µM | / | . | . | .
CCN1CCN(c2nc3sc4c(c3c(=O)n2-c2ccc(OC)cc2)CCCCC4)CC1 | / | ? | / | ? | . | ?
Cc1ccc(NC(=O)C2(C)CCCN2C)cc1C (configuration not stated) | . | / | . | / | / | /
O=C(CN1C(=O)/C(=C\c2cccc(Br)c2)Oc2ccccc21)NCC1CCCO1 (configuration not stated) | / | 13.1µM | / | . | . | ?
Cc1oc(-c2ccccc2F)nc1CN1CCC(C(=O)NC2CCCc3ccccc32)CC1 (configuration not stated) | / | . | / | ? | . | .
CCCCCn1ccc(=O)c2c(C(F)(F)F)nccc21 | / | ? | / | 11.2µM | . | .
COc1ccc(C(CNS(=O)(=O)c2ccc(F)cc2)N2CCN(C)CC2)cc1 (configuration not stated) | . | . | . | . | / | .
Cc1ccc(-n2c(SCC(=O)NCCN3C(=O)CSC3=O)nnc2-c2cccc(C)c2)cc1 | . | ? | . | . | . | ?

Bioassay records from PubChem BioAssay.
